# Bioassay records deposited in PubChem BioAssay by National Center for Advancing Translational Sciences (NCATS).
# Compounds with a hit are over-represented: about 7.3% of the library has one in this group of screens.
# NPC1 promoter act: activators of NPC1 promoter; Potency, µM (titrated, usually from 9.22 µM), usual class: activators; hit rate 2.4% among 320,000; Huh7 NPC1 promoter luciferase reporter, 24 h; also: nearly all actives have a fitted effect of over 60% in size
#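 Luminescence read-out of NPC1 promoter-driven luciferase in stably transfected Huh7 cells; compounds delivered in DMSO and left 24 h at 37C, 5% CO2, qHTS titration format.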
# ELG1 genotox: induces genotoxicity in HEK293T cells with luciferase-tagged ELG1 | HEK293T ELG1-luciferase reporter, luminescence, 16 h | Potency, µM (titrated, usually from 46 µM), actives largely listed as activators | hit rate 1.3% among 330,000; also: nearly all actives have a fitted effect of over 60% in size
#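 After overnight (16 hr) compound treatment at 37 °C, ELG1-luciferase HEK293T cells were lysed with ONE-Glo; luminescence quantified 30 min later at room temperature.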
# SMN2 splice up: increases expression of the SMN2 splice variant. AID 1458. hit rate 2.8% among 210,000. HEK293 SMN2-luciferase splicing reporter, luminescence, 30-36 h. Potency, µM (highest dose often 46.1 µM), most hits filed as activators; also: nearly all actives have a fitted effect of over 55% in size
#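 HEK293 cells carry an SMN2 […]–luciferase reporter in which exon 7 inclusion puts luciferase in frame. Cells were plated 10-12 h before compound addition, then incubated 30-36 h at 37C. ONE-Glo luminescence was read; sodium butyrate at 4.5 mM final served as control.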
# FLuc modulator: firefly luciferase modulation, counter-screen for miR-21 project; P08659; purified FLuc, Km substrates, luminescence inhibition; Potency, µM (titrated, usually from 57.5 µM), actives largely listed as inhibitors; hit rate 6.9% among 360,000; also: nearly all actives have a fitted effect of over 55% in size
# Target sequence (P08659 whole entry, looked up): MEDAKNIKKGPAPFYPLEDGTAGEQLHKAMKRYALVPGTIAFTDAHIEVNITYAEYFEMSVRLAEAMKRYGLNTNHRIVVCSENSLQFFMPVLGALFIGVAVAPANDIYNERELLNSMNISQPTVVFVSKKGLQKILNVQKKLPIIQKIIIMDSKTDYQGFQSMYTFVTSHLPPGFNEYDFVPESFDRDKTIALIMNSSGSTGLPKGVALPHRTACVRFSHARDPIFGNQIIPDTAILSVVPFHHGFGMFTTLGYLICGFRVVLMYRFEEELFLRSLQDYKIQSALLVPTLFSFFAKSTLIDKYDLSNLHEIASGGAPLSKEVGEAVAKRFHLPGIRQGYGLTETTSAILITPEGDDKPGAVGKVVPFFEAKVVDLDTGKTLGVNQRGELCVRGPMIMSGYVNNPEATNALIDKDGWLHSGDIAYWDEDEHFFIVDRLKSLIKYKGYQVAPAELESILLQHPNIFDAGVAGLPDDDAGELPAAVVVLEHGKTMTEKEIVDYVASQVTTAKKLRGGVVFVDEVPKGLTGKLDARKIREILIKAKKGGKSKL
#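 Purified P. pyralis luciferase (10nM final) with 10uM D-luciferin and 10uM ATP (Km levels) in 50mM Tris acetate pH 7.5, 10mM Mg acetate, 0.01% Tween-20, 0.05% BSA; qHTS 6-point titration, ~60 µM downward; luminescence read.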
# Rab9 prom act: activators of Rab9 promoter. Huh7 Rab9 promoter-luciferase reporter, luminescence, 24 h. Potency, µM (series often up to 9.22 µM), actives largely listed as activators. hit rate 2.8% among 320,000; also: nearly all actives have a fitted effect of over 60% in size
#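 Quantitative HTS format; Huh7 Rab9-luciferase reporter cells (1500/well) receive compound 2 h post-plating, incubate 24 h at 37 °C, then get luciferase reagent for 10 min before luminescence reading.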
# uPA generation: cell surface uPA generation inhibition. cell surface uPA generation assay, qHTS. Potency, µM (top dose mostly 38.3 µM), actives largely listed as inhibitors. hit rate 0.31% among 330,000; active = well fitted inhibition curve with a large enough effect; inconclusive = small, poorly fitted or top-dose-only effect; inactive = no such curve, though single readings can be large or run the other way; tested in mouse RAW 264.7 cells; also: nearly all actives have a fitted effect of over 55% in size
# Hits are given with their value; i = inactive; ? = inconclusive; nt = not tested or not shown; [ ] = dose if it differs, or a comment. Unless noted, calls follow the shape of the dose curve; as a rule, active = well fitted curve in the direction sought with a large enough effect; inconclusive = small, poorly fitted or top-dose-only effect, or another doubt; inactive = no such curve, though single readings can be large; an effect the other way counts as inactive or inconclusive.
SMILES,NPC1 promoter act,ELG1 genotox,SMN2 splice up,FLuc modulator,Rab9 prom act,uPA generation
O=C(N/N=C/c1ccccn1)c1ccccc1,?,?,11.2µM,10.7µM,3.55µM,i
CC(C)Cc1csc(NC(=O)c2ccc(Cl)cc2)c1C(=O)O,i,i,20µM,?,i,i
CCOc1ccc(OCC)c(NS(=O)(=O)c2ccc(-c3coc(C)n3)cc2)c1,nt,nt,nt,i,nt,nt
CCOC(=O)C1(C)C=C(Nc2ccc(C(N)=O)cc2)C(=O)N1c1ccccc1 (stereo not drawn),nt,nt,i,i,nt,nt
COc1ccc(C(=O)CN2C(=O)N(c3ccc(C(C)=O)cc3)S(=O)(=O)c3ccccc32)cc1,nt,nt,nt,i,nt,nt
O=C(OCc1cc2ccccc2[nH]c1=O)c1ccccc1,i,i,i,i,i,i
CCc1cccc(C)c1NC(=O)C(CC)Sc1nc2ccncc2[nH]1 (stereo not drawn),nt,nt,i,i,nt,nt
O=[N+]([O-])c1cccc(S(=O)(=O)Nc2ccc(-c3ccc(N4CCCC4)nn3)cc2)c1,i,i,nt,30µM,i,i
Cc1ccc(C(=O)Nc2ccc(N3CCN(C)CC3)cc2)cc1,2.2µM,?,nt,19µM,2.5µM,i
CCN(CC)C(=O)Oc1ccc2ccccc2c1Br,?,i,?,19µM,?,i
CCOC(=O)Cc1csc(NC(=O)/C=C\c2ccccc2)n1,i,i,i,5.36µM,i,i
Cc1cc(NC(=O)c2ccc(Cl)cc2)ccc1NC(=O)c1ccccc1Cl,i,i,nt,12µM,i,i
CC1(C)N=C(SCc2ccc(F)cc2)c2ccccc2N1,nt,nt,nt,i,nt,nt
CCOC(=O)N/N=C\C=C\c1ccc2c(c1)OCO2,?,?,i[1.84 µM],13µM,3.2µM,i
O=C(Nc1ccccc1F)Nc1ccccc1F,?,i,12.6µM,15.1µM,2.51µM,i
O=C(CCCN1C(=O)/C(=C/c2ccccc2Cl)SC1=S)NNC(=O)c1cccnc1,i,i,nt,13µM,i,?
COc1cccc(NC(=O)Nc2ccccc2SC)c1,i,i,i,17µM,i,i
O=C(O)/C=C\C(=O)NNC(=O)c1cc(-c2ccccc2)n[nH]1,i,i,nt,10.7µM,i,i
CCc1ccc(CNC(=O)c2ccc3c(c2)nc2n3CCCCC2)cc1,nt,nt,nt,13.5µM,nt,nt
Cc1ccc(NCc2nc3ccccc3n2CCOc2ccccc2)cc1,4.5µM,?,i[1.84 µM],8.5µM,2.5µM,i
COc1ccc(NC(=O)Cn2c(SCc3ccc(F)cc3)nc3cccnc32)cc1OC,nt,nt,nt,2.7µM,nt,nt
Cc1cc(NC(=O)/C=C/c2ccco2)ccc1NC(=O)c1ccccc1,i,i,nt,?,i,i
COc1cc2ncc(-c3ccccc3)nc2cc1OC,nt,nt,28.2µM,nt,nt,nt
CC(C)Cc1csc(NC(=O)c2ccccc2Cl)c1C(=O)O,i,i,i,?,i,i
C=CCn1c(=O)c(C(=O)NC(C)c2ccccc2)c(O)c2ccccc21 (stereo not drawn),i,i,nt,i,i,i
SMILES,NPC1 promoter act,ELG1 genotox,SMN2 splice up,FLuc modulator,Rab9 prom act,uPA generation
O=C(Nc1ccc2nsnc2c1)N1CCCCCC1,i,?,i,17µM,?,i
c1ccc(-c2nn[nH]n2)cc1,i,i,nt,i,i,i
Cc1ccc(C)c(N2CCN(C(=O)c3ccc4c(c3)N(Cc3ccc(F)cc3)C(=O)c3ccccc3S4=O)CC2)c1 (stereo not drawn),nt,nt,i,i,nt,nt
Cc1c(/C=N/NC(=O)c2cccnc2)c2ccccn2c1C(=O)c1ccc(F)cc1,i,i,i,15µM,i,nt
Clc1ccc(COn2c(-c3ccccc3)nc3ccccc32)cc1,i,i,i,i,i,i
CCOc1ccccc1NC(=O)c1nn(C)c2c1CSc1ccccc1-2,nt,nt,nt,i,nt,nt
CCOc1cc2[nH]c(=S)n(Cc3ccc(C(=O)O)cc3)c(=O)c2cc1OCC,i,i,nt,i,i,i
Cc1nc2ccn(Cc3cccnc3)c(=O)c2cc1C(=O)Nc1ccc(F)cc1F,nt,nt,nt,i,nt,nt
CC(=O)Nc1ccc(C(=O)Nc2ccc3c(c2)OCO3)cc1,i,i,i,?,i,i
CCOC(=O)c1ccc(Nc2nc(N)c3cc(OC)c(OC)cc3n2)cc1,i,i,i,7.6µM,i,i
COc1cccc(Nc2ncc3nc(C)c(=O)n(CCC#N)c3n2)c1,nt,nt,i,nt,nt,nt
CN(C)c1ccc(/C=N/Nc2nc3ccccc3o2)cc1,?,?,nt,0.54µM,0.1µM,i
COc1ccc(CCNC(=O)c2cc(-c3ccccc3OC)on2)cc1OC,i,i,i,?,i,i
O=C(COc1ccccc1)Nc1nnc(-c2ccc3c(c2)CCCC3)o1,?,18.4µM,?,?,?,?
Cc1cnc(C(=O)Nc2ccc(C(C)C)cc2)cn1,3.5µM,?,10µM,8.5µM,1.3µM,i
COc1cccc(-c2nc(-c3ccc4c(c3)-c3ccccc3S4(=O)=O)c(-c3ccccc3)[nH]2)c1OC,i,i,i,i,i,i
O=C(c1cc2ccc3cccnc3c2[nH]1)N1CCCCC1,nt,nt,nt,1.2µM,nt,nt
O=C(Nc1sc2c(c1C(=O)O)CCC2)c1ccc(F)cc1,i,i,i,17µM,i,i
Fc1ccc(-c2nc(Nc3ccc(F)c(Cl)c3)nc3c2COc2ccccc2-3)cc1,nt,nt,nt,i,nt,nt
CCCCCCCCC(=O)N/N=C/c1ccccn1,i,i,i,i,i,i
Cc1ccc(N/N=C/c2ccc3c(c2)OCCO3)cc1Cl,i,?,20µM,23.9µM,i,i
CCOCCCn1c(=S)[nH]c2cc(C(=O)NCC(OC)OC)ccc2c1=O,i,i,i,i,i,i
c1ccc(Nc2cccc(Nc3ccccc3)n2)cc1,i,?,i,19µM,?,i
CCOC(=O)C1=C(CN(CC)Cc2ccccc2)NC(=O)NC1c1ccc(Cl)cc1 (stereo not drawn),nt,nt,i,i,nt,nt
O=C(Oc1ccc(-c2nccc(-c3ccccn3)n2)cc1)c1cccc(C(F)(F)F)c1,i,?,?,i,i,i
SMILES,NPC1 promoter act,ELG1 genotox,SMN2 splice up,FLuc modulator,Rab9 prom act,uPA generation
COc1ccc(-n2ncc3c(N4CCN(Cc5ccccc5)CC4)ncnc32)cc1,i,i,nt,?,i,i
O=C(Nc1nc2cc3c(cc2s1)OCO3)c1ccc(N2C(=O)CCC2=O)cc1,i,i,nt,i,i,i
N/C(=N\OC(=O)CC1CCCCC1)c1cccc([N+](=O)[O-])c1,i,i,i,6µM,i,i
CCOC(=O)C1CCN(C(=O)c2nn(-c3ccc(OC)c(Cl)c3)c(=O)c3c2c2ccccc2n3C)CC1,nt,nt,i,i,nt,nt
COc1ccc(CNC(=O)c2ccc3c(c2)CCN3S(=O)(=O)c2ccc(Cl)cc2)cc1,nt,nt,i,i,nt,nt
COc1ccc2c(c1OC)C(=O)N(c1cccc(C)c1)C2,1.4µM,2.1µM,14µM,1.5µM,1.4µM,i
CCCOc1ccc(-c2csc3nc[nH]c(=O)c23)cc1,3.2µM,?,nt,?,1.6µM,i
Cc1nc2c(ccc3nc(NC(=O)Cc4ccccc4)sc32)s1,i,i,?,23.9µM,?,?
O=C1c2ccccc2C(=O)N1CSc1nnc(Nc2ccccc2F)s1,i,i,6.3µM,i,i,i
Cc1ccc(-n2nc(C)c3c(C)cc(=O)n(CC(=O)NCc4ccc(OC(C)C)cc4)c32)cc1,nt,nt,nt,i,nt,nt
